Experimental data taken from PubChem BioAssay (EPA / NIEHS).
Activity calls are given as the source filed them. The calls were made as follows: active = hit-call score of the fitted dose curve at least 0.9, where 1 is the maximum; inactive = score below 0.9.

Read-out: Cytochrome P450 3A4 (Homo sapiens) (UniProt P08684)
Experiment: LTEA_HepaRG_CYP3A4: Life Technologies and Expression Analysis (LTEA) Assay for CYP3A4 using HepaRG (AID 2283487)
Details: mRNA level, 48 h; actives raise or lower the signal
Method in brief: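 Differentiated HepaRG cells, plated 48 h, then dosed 48 h in serum-free induction medium with 0.5% DMSO, 8 half-log concentrations up to 100 uM, duplicate. CYP3A4 mRNA by qRT-PCR, normalized to ACTB/GAPDH/POLR2A; bidirectional fit versus DMSO.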

Cytochrome P450 3A4 (Homo sapiens), sequence (P08684 whole entry, looked up): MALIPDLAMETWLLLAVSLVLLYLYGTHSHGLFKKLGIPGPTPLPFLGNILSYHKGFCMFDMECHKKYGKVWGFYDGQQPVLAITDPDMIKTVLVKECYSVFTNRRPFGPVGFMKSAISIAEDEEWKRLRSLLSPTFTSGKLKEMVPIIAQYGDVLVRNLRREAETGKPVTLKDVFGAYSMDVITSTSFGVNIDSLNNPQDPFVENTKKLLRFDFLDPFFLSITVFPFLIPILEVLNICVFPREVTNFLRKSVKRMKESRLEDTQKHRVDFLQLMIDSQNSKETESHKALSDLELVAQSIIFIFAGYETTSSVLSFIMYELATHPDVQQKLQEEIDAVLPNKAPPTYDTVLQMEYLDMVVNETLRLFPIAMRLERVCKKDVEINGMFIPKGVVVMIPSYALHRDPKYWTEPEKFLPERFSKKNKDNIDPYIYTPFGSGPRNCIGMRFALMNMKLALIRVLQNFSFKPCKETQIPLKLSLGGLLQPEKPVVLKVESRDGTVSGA

Row | SMILES | outcome | AC50
1 | Cc1cc(C)nc(Nc2ccccc2)n1 | inactive | –
2 | C=C(C)CN(CC)c1c([N+](=O)[O-])cc(C(F)(F)F)cc1[N+](=O)[O-] | – | 50 µM (active)
3 | Cc1ccc(N=CN(C)C=Nc2ccc(C)cc2C)c(C)c1 | inactive | –
4 | CN=C=S | inactive | –
5 | CCCCOCN(C(=O)CCl)c1c(CC)cccc1CC | – | 27.7 µM (active)
6 | CSC(=O)c1c(C(F)F)nc(C(F)(F)F)c(C(=O)SC)c1CC(C)C | – | 2.51 µM (active)
7 | COc1cc(Cl)c(OC)cc1Cl | inactive | –
8 | CC(C)N1C(=O)c2ccccc2NS1(=O)=O | inactive | –
9 | CCOP(=S)(OCC)Oc1nc(Cl)n(C(C)C)n1 | – | 4.55 µM (active)
10 | Clc1nc(Cl)nc(Nc2ccccc2Cl)n1 | – | 18.5 µM (active)
11 | CC1(C)C(C(=O)OC(C#N)c2cccc(Oc3ccccc3)c2)C1(C)C (stereo not given) | – | 50 µM (active)
12 | COP(=O)(OC)O/C(C)=C/C(=O)N(C)C | inactive | –
13 | COc1ccc(-c2ccccc2)cc1NNC(=O)OC(C)C | inactive | –
14 | OC(c1ccc(Cl)cc1)(c1ccc(Cl)cc1)C(Cl)(Cl)Cl | – | 87.6 µM (active)
15 | CCCC(=NOCC)C1=C(O)CC(CC(C)SCC)CC1=O (stereo not given) | – | 28.4 µM (active)
16 | COc1cc(OC)nc(NC(=O)NS(=O)(=O)c2ncccc2OCC(F)(F)F)n1 | – | 13.3 µM (active)
17 | CO/N=C(/C1=NOCCO1)c1ccccc1Oc1ncnc(Oc2ccccc2Cl)c1F | – | 30.5 µM (active)
18 | CCN(CC)C(=O)C(C)Oc1cccc2ccccc12 (stereo not given) | – | 2.65 µM (active)
19 | CCCCC(C#N)(Cn1cncn1)c1ccc(Cl)cc1 (stereo not given) | – | 4.85 µM (active)
20 | N#CN=C1SCCN1Cc1ccc(Cl)nc1 | – | 30.6 µM (active)
21 | CNC(=O)N(C)c1nnc(C(C)(C)C)s1 | inactive | –
22 | CC(C)NC(=O)N1CC(=O)N(c2cc(Cl)cc(Cl)c2)C1=O | – | 2.97 µM (active)
23 | O=P(O)(O)CCCl | inactive | –
24 | Cn1c(-c2ccccc2)cc(-c2ccccc2)[n+]1C | – | 50 µM (active)
25 | COC(=O)NS(=O)(=O)c1ccc(N)cc1 | inactive | –
26 | CCOc1cc(C(C)(C)C)ccc1C1COC(c2c(F)cccc2F)=N1 (stereo not given) | – | 4.8 µM (active)
27 | C=CCOC(=O)C(C)(C)OC(=O)c1cc(-n2c(=O)cc(C(F)(F)F)n(C)c2=O)ccc1Cl | – | 16.6 µM (active)
28 | Cc1c(COC(=O)[C@@H]2[C@H](/C=C(\Cl)C(F)(F)F)C2(C)C)cccc1-c1ccccc1 | – | 11.3 µM (active)
29 | CC(C)N1C(=O)N(c2ccccc2)CSC1=NC(C)(C)C | – | 12 µM (active)

Read-out: DNA damage-inducible transcript 3 (DDIT3), DDIT3 (gene 1649)
Experiment: LTEA_HepaRG_DDIT3: Life Technologies and Expression Analysis (LTEA) Assay for DNA damage-inducible transcript 3 (DDIT3) using HepaRG (AID 2283488)
Details: mRNA level, 48 h; actives raise or lower the signal
Method in brief: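 Eight-point concentration-response (100 uM highest, half-log dilutions) in HepaRG, 48 h, duplicate wells. Endpoint: qRT-PCR mRNA, normalized (ACTB, GAPDH, POLR2A), bidirectional fitting with DMSO as baseline.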

Row | SMILES | outcome | AC50
30 | Cc1cc(C)nc(Nc2ccccc2)n1 | inactive | –
31 | C=C(C)CN(CC)c1c([N+](=O)[O-])cc(C(F)(F)F)cc1[N+](=O)[O-] | inactive | –
32 | Cc1ccc(N=CN(C)C=Nc2ccc(C)cc2C)c(C)c1 | inactive | –
33 | CN=C=S | inactive | –
34 | CC(C)=CC1C(C(=O)OCc2coc(Cc3ccccc3)c2)C1(C)C (stereo not given) | inactive | –
35 | CCCCOCN(C(=O)CCl)c1c(CC)cccc1CC | inactive | –
36 | COCC(=O)N(c1c(C)cccc1C)C(C)C(=O)OC (stereo not given) | inactive | –
37 | CSC(=O)c1c(C(F)F)nc(C(F)(F)F)c(C(=O)SC)c1CC(C)C | inactive | –
38 | COc1cc(Cl)c(OC)cc1Cl | inactive | –
39 | CC(C)N1C(=O)c2ccccc2NS1(=O)=O | inactive | –
40 | CCOP(=S)(OCC)Oc1nc(Cl)n(C(C)C)n1 | inactive | –
41 | Clc1nc(Cl)nc(Nc2ccccc2Cl)n1 | inactive | –
42 | CC1(C)C(C(=O)OC(C#N)c2cccc(Oc3ccccc3)c2)C1(C)C (stereo not given) | inactive | –
43 | COP(=O)(OC)O/C(C)=C/C(=O)N(C)C | inactive | –
44 | COc1ccc(-c2ccccc2)cc1NNC(=O)OC(C)C | inactive | –
45 | OC(c1ccc(Cl)cc1)(c1ccc(Cl)cc1)C(Cl)(Cl)Cl | – | 77.2 µM (active)
46 | CCCC(=NOCC)C1=C(O)CC(CC(C)SCC)CC1=O (stereo not given) | inactive | –
47 | COc1cc(OC)nc(NC(=O)NS(=O)(=O)c2ncccc2OCC(F)(F)F)n1 | inactive | –

Row | SMILES | outcome | AC50
48 | CO/N=C(/C1=NOCCO1)c1ccccc1Oc1ncnc(Oc2ccccc2Cl)c1F | – | 25.1 µM (active)
49 | CCN(CC)C(=O)C(C)Oc1cccc2ccccc12 (stereo not given) | inactive | –
50 | CCCCC(C#N)(Cn1cncn1)c1ccc(Cl)cc1 (stereo not given) | – | 67.8 µM (active)
51 | N#CN=C1SCCN1Cc1ccc(Cl)nc1 | inactive | –
52 | CNC(=O)N(C)c1nnc(C(C)(C)C)s1 | inactive | –
53 | CC(C)NC(=O)N1CC(=O)N(c2cc(Cl)cc(Cl)c2)C1=O | inactive | –
54 | O=C(Nc1ccccc1-c1ccc(Cl)cc1)c1cccnc1Cl | inactive | –
55 | O=P(O)(O)CCCl | inactive | –
56 | Cn1c(-c2ccccc2)cc(-c2ccccc2)[n+]1C | – | 13.5 µM (active)
57 | CC1(C)C(C=C(Cl)Cl)C1C(=O)OC(C#N)c1cccc(Oc2ccccc2)c1 (stereo not given) | inactive | –
58 | COC(=O)NS(=O)(=O)c1ccc(N)cc1 | inactive | –
59 | CCOc1cc(C(C)(C)C)ccc1C1COC(c2c(F)cccc2F)=N1 (stereo not given) | – | 52.1 µM (active)
60 | C=CCOC(=O)C(C)(C)OC(=O)c1cc(-n2c(=O)cc(C(F)(F)F)n(C)c2=O)ccc1Cl | inactive | –
61 | Cc1c(COC(=O)[C@@H]2[C@H](/C=C(\Cl)C(F)(F)F)C2(C)C)cccc1-c1ccccc1 | – | 81.2 µM (active)
62 | CC(C)Oc1cccc(NC(=O)c2ccccc2C(F)(F)F)c1 | inactive | –
63 | COCC(C)N(C(=O)CCl)c1c(C)csc1C (stereo not given) | inactive | –
64 | CC1(C)CCC(=Cc2ccc(Cl)cc2)C1(O)Cn1cncn1 (stereo not given) | inactive | –
65 | CC(C)N1C(=O)N(c2ccccc2)CSC1=NC(C)(C)C | – | 73.8 µM (active)
